In PubChem BioAssay (NCATS):
Inconclusive results are not listed. Calls of active or inactive are those of the source. The call rests on the fitted dose curve; in most records, active means well fitted curve in the direction sought with a large enough effect; inconclusive means small, poorly fitted or top-dose-only effect, or another doubt; inactive means no such curve, though single readings can be large; an effect the other way counts as inactive or inconclusive.

Assays:
[1] = Quantitative High-Throughput drug screen in 47 multiple myeloma cell lines against the NCATS MIPE library collection: Karpas417_ECACC cell viability assay (AID 1918961); conditions: Karpas417 myeloma viability, CellTiter-Glo ATP luminescence, 48 h; viability (% of DMSO): at 45.8 µM (top of the series)
Method in brief: (§1)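 Luminescent ATP measurement with CellTiter-Glo gives viability, scaled between DMSO-only wells (100%) and media-only wells (0%). Cells, 500 per well, faced library compounds for 48 hours at 37C.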

[2] = Quantitative High-Throughput drug screen in 47 multiple myeloma cell lines against the NCATS MIPE library collection: KHM11_PLB cell viability assay (AID 1918962); further: nearly all actives have a fitted effect of over 35% in size
Method in brief: (§2)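 qHTS of the MIPE 4.0 collection: 500 myeloma cells/well, 48 h drug exposure at 37C in 5% CO2, then CellTiter-Glo for 5 min at room temperature before luminescence reading.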

[3] = Quantitative High-Throughput drug screen in 47 multiple myeloma cell lines against the NCATS MIPE library collection: JIM3_ECACC cell viability assay (AID 1918963; further: nearly all actives have a fitted effect of over 35% in size)
Method in brief: as §2

[4] = Quantitative High-Throughput drug screen in 47 multiple myeloma cell lines against the NCATS MIPE library collection: JIM1_ECACC cell viability assay (AID 1918964)
Method in brief: (§3)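 Myeloma cells (500 per well) were exposed to MIPE 4.0 compounds by pin transfer and incubated 48 hours at 37C, 5% CO2. Viability was read as ATP by CellTiter-Glo luminescence, normalised to DMSO (100%) and media-only (0%) wells.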

[5] = Quantitative High-Throughput drug screen in 47 multiple myeloma cell lines against the NCATS MIPE library collection: INA6_PLB cell viability assay (AID 1918965; further: nearly all actives have a fitted effect of over 55% in size)
Method in brief: as §1

[6] = Quantitative High-Throughput drug screen in 47 multiple myeloma cell lines against the NCATS MIPE library collection: JJN3_DSMZ cell viability assay (AID 1918966; further: nearly all actives have a fitted effect of over 50% in size)
Method in brief: as §3

[7] = Quantitative High-Throughput drug screen in 47 multiple myeloma cell lines against the NCATS MIPE library collection: H1112_PLB cell viability assay (AID 1918967; further: nearly all actives have a fitted effect of over 30% in size)
Method in brief: as §3

[8] = Quantitative High-Throughput drug screen in 47 multiple myeloma cell lines against the NCATS MIPE library collection: Karpas25_ECACC cell viability assay (AID 1918968; further: nearly all actives have a fitted effect of over 35% in size)
Method in brief: as §3

[9] = Quantitative High-Throughput drug screen in 47 multiple myeloma cell lines against the NCATS MIPE library collection: KMS12BM_JCRB cell viability assay (AID 1918971); further: nearly all actives have a fitted effect of over 35% in size
Method in brief: (§4)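 Steps: seed 500 cells per well; pin-transfer MIPE 4.0 library; incubate 48 h at 37C, 5% CO2, humidified; add CellTiter-Glo, 5 min room temperature; read luminescence.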

[10] = Quantitative High-Throughput drug screen in 47 multiple myeloma cell lines against the NCATS MIPE library collection: KMS12PE_JCRB cell viability assay (AID 1918972); further: nearly all actives have a fitted effect of over 30% in size
Method in brief: as §1

[11] = Quantitative High-Throughput drug screen in 47 multiple myeloma cell lines against the NCATS MIPE library collection: KMS21BM_JCRB cell viability assay (AID 1918974); conditions: ATP luminescence, 48 h; viability: at 45.8 µM (top of the series)
Method in brief: as §3

[12] = Quantitative High-Throughput drug screen in 47 multiple myeloma cell lines against the NCATS MIPE library collection: KMS26_JCRB cell viability assay (AID 1918975); further: nearly all actives have a fitted effect of over 45% in size
Method in brief: as §4

[13] = Quantitative High-Throughput drug screen in 47 multiple myeloma cell lines against the NCATS MIPE library collection: MMM1_PLB cell viability assay (AID 1918976); further: nearly all actives have a fitted effect of over 35% in size
Method in brief: (§5)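 qHTS format: cells plated (500/well), pin-dosed with MIPE 4.0 compounds, kept 48 h at 37 °C. Readout was CellTiter-Glo luminescence, median RLU.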

[14] = Quantitative High-Throughput drug screen in 47 multiple myeloma cell lines against the NCATS MIPE library collection: OCIMY1_PLB cell viability assay (AID 1918979); further: nearly all actives have a fitted effect of over 35% in size
Method in brief: as §5

[15] = Quantitative High-Throughput drug screen in 47 multiple myeloma cell lines against the NCATS MIPE library collection: MM1S_ATCC cell viability assay (AID 1918980); further: nearly all actives have a fitted effect of over 45% in size
Method in brief: as §5

[16] = Quantitative High-Throughput drug screen in 47 multiple myeloma cell lines against the NCATS MIPE library collection: MM1R_ATCC cell viability assay (AID 1918981); further: nearly all actives have a fitted effect of over 35% in size
Method in brief: as §5

[17] = Quantitative High-Throughput drug screen in 47 multiple myeloma cell lines against the NCATS MIPE library collection: KMS27_JCRB cell viability assay (AID 1918970); conditions: KMS27 myeloma cells, CellTiter-Glo ATP viability, 48 h; viability (% of DMSO): at 45.8 µM (top of the series); further: nearly all actives have a fitted effect of over 30% in size
Method in brief: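 Myeloma cells (500 per well) were exposed to MIPE 4.0 compounds for 48 h at 37 °C, 5% CO2; viability was read as ATP luminescence with CellTiter-Glo, normalized to DMSO-only (100%) and media-only (0%) wells.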

[18] = Quantitative High-Throughput drug screen in 47 multiple myeloma cell lines against the NCATS MIPE library collection: KMS20_JCRB cell viability assay (AID 1918973); further: nearly all actives have a fitted effect of over 45% in size
Method in brief: as §3

[19] = Quantitative High-Throughput drug screen in 47 multiple myeloma cell lines against the NCATS MIPE library collection: MOLP8_DSMZ cell viability assay (AID 1918977); further: nearly all actives have a fitted effect of over 45% in size
Method in brief: as §5

[20] = Quantitative High-Throughput drug screen in 47 multiple myeloma cell lines against the NCATS MIPE library collection: NCIH929_DSMZ cell viability assay (AID 1918978); further: nearly all actives have a fitted effect of over 35% in size
Method in brief: as §5

Measured: Potency
Potency means the concentration at half of the fitted maximal effect.

NC(=O)N1CCC(CC(=O)N2CCC([C@H]3c4ncc(Br)cc4CCc4cc(Cl)cc(Br)c43)CC2)CC1
active: [1] 10500 nM | [2] 37.2 nM | [3] 18700 nM | [4] 5900 nM | [5] 7430 nM | [6] 16600 nM | [7] 10500 nM | [8] 14800 nM | [9] 18700 nM | [10] 11800 nM | [11] 13200 nM | [12] 20900 nM | [13] 16600 nM | [14] 20900 nM | [15] 16600 nM | [16] 20900 nM

COc1cccc2c1C(=O)c1c(O)c3c(c(O)c1C2=O)C[C@@](O)(C(C)=O)C[C@H]3O[C@H]1C[C@H](N)[C@H](O)[C@H](C)O1
active: [1] 46.9 nM | [2] 235 nM | [3] 93.5 nM | [4] 74.3 nM | [5] 33.2 nM | [6] 105 nM | [7] 209 nM | [8] 37.2 nM | [17] 37.2 nM | [9] 66.2 nM | [10] 66.2 nM | [18] 52.6 nM | [12] 296 nM | [13] 166 nM | [19] 132 nM | [20] 46.9 nM | [14] 332 nM | [15] 46.9 nM | [16] 26.4 nM

N#Cc1c(C2CCNCC2)cc(-c2c(O)cccc2OCC2CC2)nc1N
active: [1] 2640 nM | [2] 11800 nM | [3] 18700 nM | [5] 16600 nM | [6] 18700 nM | [8] 18700 nM | [17] 418 nM | [9] 14800 nM | [18] 23500 nM | [11] 16600 nM | [13] 18700 nM | [19] 14800 nM | [20] 20900 nM | [15] 16600 nM | [16] 20900 nM

C[C@H]1C[C@H]2[C@@H]3CCC4=CC(=O)C=C[C@]4(C)[C@@H]3C(=O)C[C@]2(C)[C@@]1(O)C(=O)CO
inactive: [1] | [2] | [3] | [6] | [7] | [8] | [17] | [9] | [10] | [19] | [15] | [16]

CCc1c(O)cc(O)c(C(=O)c2ccc(OCCN3CCOCC3)c(OC)c2)c1CC(=O)N(CCOC)CCOC
active: [2] 469 nM | [3] 833 nM | [5] 590 nM | [6] 935 nM | [7] 14800 nM | [8] 526 nM | [9] 1050 nM | [18] 526 nM | [12] 833 nM | [13] 1480 nM | [19] 662 nM | [20] 1050 nM | [14] 16600 nM | [15] 1480 nM | [16] 1180 nM
inactive: [1]

Oc1ccc(-c2ccc(-c3cc(Nc4cccc(CNC5CC5)c4)n[nH]3)cc2)c(O)c1
active: [1] 833 nM | [2] 743 nM | [3] 1870 nM | [4] 264 nM | [5] 662 nM | [6] 1320 nM | [7] 1480 nM | [8] 1050 nM | [17] 743 nM | [9] 2640 nM | [18] 1320 nM | [11] 590 nM | [12] 3320 nM | [19] 2090 nM | [14] 9350 nM | [15] 1660 nM | [16] 2350 nM

CCN(CC)Cc1ccc2cc(COC(=O)Nc3ccc(C(=O)NO)cc3)ccc2c1
active: [1] 526 nM | [2] 1320 nM | [3] 1480 nM | [4] 469 nM | [5] 74.3 nM | [6] 833 nM | [7] 1180 nM | [8] 372 nM | [17] 235 nM | [9] 469 nM | [10] 469 nM | [18] 332 nM | [11] 41.8 nM | [12] 743 nM | [19] 372 nM | [20] 590 nM | [14] 1320 nM | [15] 590 nM | [16] 332 nM

CCNC(=O)Nc1ccc(-c2nc3c(c(N4CCOC[C@H]4C)n2)CCN(C2COC2)C3)cc1
active: [1] 83.3 nM | [2] 469 nM | [4] 132 nM | [5] 2090 nM | [6] 833 nM | [7] 590 nM | [8] 935 nM | [9] 1180 nM | [10] 5260 nM | [11] 2350 nM | [12] 1660 nM | [19] 833 nM | [20] 526 nM | [14] 469 nM | [15] 1050 nM | [16] 1050 nM
